{
  "source": "PubChem BioAssay (Tox21)",
  "note": "Records with an inconclusive call do not appear. Values without a mark were called inactive. Active and inactive are the calls of the source. Calls follow the shape of the dose curve; as a rule, active = well fitted curve in the direction sought with a large enough effect in the signal ratio in the repeat runs (not every such curve was filed as active); inconclusive = weak or mixed curves, or a change in a side signal; inactive = no such curve, though single readings can be large or run the other way; the % refers to the signal ratio. % is scaled to controls: 0 for no effect and ±100 for the full control effect.",
  "data": [
    {"test": "qHTS assay to identify small molecule agonists of the NFkB signaling pathway (AID 1159509)", "settings": "NFkB-bla ME-180 cells, beta-lactamase FRET ratio, 5 h; series mostly up to 61 µM", "excerpt": "National Center for Advancing Translational Sciences [NCATS]\nNIH Chemical Genomics Center [NCGC]\nU.S. Environmental Protection Agency [EPA]\nNational Institutes of Environmental Health Sciences [NIEHS]\nNational Toxicology Program [NTP]\nU.S. Food and Drug Administration [FDA]\nTranscription factors and their stimulated target gene expression play pivotal roles across many cellular processes including responses to environmental stimuli. Proper regulation of associated pathways is critical to maintain cell health and function. Constitutive activation of transcription factor pathways has been implicated in tumors as it may block cellular functions such as apoptosis and lead to invasion and metastasis. One important transcription factor that stimulates gene expression in response to cytokines, UV radiation, and other stimuli is nuclear factor-kappa B (NFkB). To measure activation of the NFkB pathway, the CellSensor NFkB-bla ME-180 cell line (Life Technologies, Carlsbad, CA) that stably expresses beta-lactamase reporter gene under the regulation of a NF-kB response element was used. This assay allows measurement of the NFkB pathway activity induced by compounds in a ME-180 cell line. This system quantitates NF-kB activity using a FRET-based assay system where beta-lactamase expression disrupts FRET, allowing for fluorescent measurement of activity. This cell line has been used to screen the Tox21 10K compound library and to identify compounds that induce the NFkB pathway activity.\nTox21 Assay Protocol Summary:\nNFkB-bla ME-180 cells were dispensed at 2,000 cells/6 uL of assay medium per well into black wall/clear-bottom 1536-well plates using a Multidrop Combi (ThermoFisher Scientific, Waltham, MA) dispenser. After the assay plates were incubated at 37 C and 5% CO2 for an overnight, 23 nL of compounds dissolved in DMSO, positive controls or DMSO only was transferred to the assay plate by a Pintool station (Kalypsys, San Diego, CA). The assay plates were incubated at 37 C and 5% CO2 for 5 hr. One uL of LiveBLAzer B/G FRET substrate (Life Technologies) was added using a Flying Reagent Dispenser (Aurora Discovery, San Diego, CA) and the plates were incubated at room temperature for 1.5 hr. Fluorescence intensity (405 nm excitation, 460 nm and 530 nm emissions) was measured using an Envision plate reader (PerkinElmer, Shelton, CT).", "values": [
      {"smiles": "Cc1nc(C)nc(N2C[C@@H](C)N(c3ccnc([C@@H](C)O)n3)[C@@H](C)C2)n1", "outcome": "inactive"},
      {"smiles": "CCOC(=O)C(=O)c1csc(NC=O)n1", "outcome": "inactive"},
      {"smiles": "O=C(O)c1c(Cl)ccc(Cl)c1Cl", "outcome": "inactive"},
      {"smiles": "CCC(=O)OCCC(C)CCC=C(C)C", "note": "(stereo not given)", "outcome": "inactive"},
      {"smiles": "C[CH2][Ge]([Cl])([CH2]C)[CH2]C", "outcome": "inactive"},
      {"smiles": "O=CO", "activation": "-0.32% [at 6.95 µM]"},
      {"smiles": "O=C1OC(=O)c2ccccc21", "outcome": "inactive"},
      {"smiles": "CCN(CC)C(=O)C1CN2CCc3cc(OC)c(OC)cc3C2CC1OC(C)=O", "note": "(stereo not given)", "outcome": "inactive"},
      {"smiles": "CC(=O)Nc1ncc([N+](=O)[O-])s1", "outcome": "inactive"},
      {"smiles": "CC(C)COC(=O)COc1ccc(Cl)cc1Cl", "outcome": "inactive"},
      {"smiles": "O=C(O)CCNC(=O)c1ccccc1", "outcome": "inactive"},
      {"smiles": "CC(=O)N(CC(O)CO)c1c(I)c(C(=O)NCC(O)CO)c(I)c(C(=O)NCC(O)CO)c1I", "note": "(stereo not given)", "outcome": "inactive"},
      {"smiles": "C[C@@H]1C[C@H]2[C@@H]3C[C@H](F)C4=CC(=O)C=C[C@]4(C)[C@@]3(F)[C@@H](O)C[C@]2(C)[C@@]1(O)C(=O)CO", "outcome": "inactive"},
      {"smiles": "C=CCCCCCCCCCCC", "activation": "0.0657% [at 6.95 µM]"},
      {"smiles": "NS(=O)(=O)c1ccc(Cl)c(S(N)(=O)=O)c1", "outcome": "inactive"},
      {"smiles": "O=C(O)/C=C/c1ccccc1", "outcome": "inactive"},
      {"smiles": "C=C(C)C(=O)OC", "outcome": "inactive"},
      {"smiles": "c1ccc(CNc2ncnc3nc[nH]c23)cc1", "outcome": "inactive"},
      {"smiles": "C=C(C)C(=O)OCCCCCCOC(=O)C(=C)C", "outcome": "inactive"},
      {"smiles": "OC(CCN1CCCCC1)(c1ccccc1)c1ccccc1", "outcome": "inactive"},
      {"smiles": "Cc1nc2ccccc2c(=O)o1", "outcome": "inactive"},
      {"smiles": "Cc1cccc(Nc2ccncc2S(=O)(=O)NC(=O)NC(C)C)c1", "outcome": "inactive"},
      {"smiles": "CN(C1CCCCC1)S(=O)(=O)c1ccccc1N", "outcome": "inactive"},
      {"smiles": "Nc1ccnc(=O)[nH]1", "outcome": "inactive"},
      {"smiles": "Nc1cc(Cl)cc(S(=O)(=O)O)c1O", "outcome": "inactive"},
      {"smiles": "CC(CC(=O)O)CC(C)(C)C", "note": "(stereo not given)", "outcome": "inactive"},
      {"smiles": "COc1ccc(OC)c(NC(=O)CC(C)=O)c1", "outcome": "inactive"},
      {"smiles": "Cc1ccccc1N1CCN(CCc2nnc3n2CCCC3)CC1", "outcome": "inactive"},
      {"smiles": "Cc1ccccc1C", "outcome": "inactive"},
      {"smiles": "O=C(CN1CCN(Cc2ccc3c(c2)OCO3)CC1)N1c2ccccc2Sc2ccccc21", "outcome": "inactive"},
      {"smiles": "COc1cc([N+](=O)[O-])ccc1N", "outcome": "inactive"},
      {"smiles": "Cc1c(C(C)C)c(=O)n(-c2ccccc2)n1C", "outcome": "inactive"},
      {"smiles": "CO[Si](CCCS)(OC)OC", "outcome": "inactive"},
      {"smiles": "SCCSCCS", "outcome": "inactive"},
      {"smiles": "CCCCCC1CCCC(=O)O1", "note": "(stereo not given)", "outcome": "inactive"},
      {"smiles": "CC(C)CCCC(C)CC=O", "note": "(stereo not given)", "outcome": "inactive"},
      {"smiles": "CC(C)(CO)[C@@H](O)C(=O)NCCCO", "outcome": "inactive"},
      {"smiles": "Cc1cc(O)c2c(c1)C(=O)c1cccc(O)c1C2=O", "outcome": "inactive"},
      {"smiles": "C=C(C)C(=O)OC1CC(C)CC(C)(C)C1", "note": "(stereo not given)", "outcome": "inactive"},
      {"smiles": "CCNC(=O)NCCCOc1cccc(CN2CCCCC2)c1", "outcome": "inactive"}
    ]}
  ]
}
